The structures appear in SMILES notation. “And” between values parts separate entries of the source, which are not always exact repeats. Equal values may be shown once. Some compounds were tested as several samples or in several runs, with calls that do not always agree. The source made the active and inactive calls. The calls were made as follows: active = hit-call score of the fitted dose curve at least 0.9, where 1 is the maximum; inconclusive = response in the unintended direction; inactive = score below 0.9.

Chain of Estrogen receptor beta (Homo sapiens) (Q92731 whole entry, looked up, the tested form may be a part): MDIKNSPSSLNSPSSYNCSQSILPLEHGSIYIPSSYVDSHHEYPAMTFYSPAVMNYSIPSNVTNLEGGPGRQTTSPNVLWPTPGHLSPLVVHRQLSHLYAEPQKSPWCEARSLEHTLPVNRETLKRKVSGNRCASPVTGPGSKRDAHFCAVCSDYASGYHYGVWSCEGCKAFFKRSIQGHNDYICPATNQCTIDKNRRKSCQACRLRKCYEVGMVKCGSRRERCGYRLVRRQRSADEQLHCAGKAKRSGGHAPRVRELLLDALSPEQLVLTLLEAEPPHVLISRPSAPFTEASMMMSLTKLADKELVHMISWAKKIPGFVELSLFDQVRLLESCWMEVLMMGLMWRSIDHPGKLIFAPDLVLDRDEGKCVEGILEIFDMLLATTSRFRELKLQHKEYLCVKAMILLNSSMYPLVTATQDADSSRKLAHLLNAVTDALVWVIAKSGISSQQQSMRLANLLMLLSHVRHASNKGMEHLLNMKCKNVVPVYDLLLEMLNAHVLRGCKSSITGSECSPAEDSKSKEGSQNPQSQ

This test addresses Estrogen receptor beta (Homo sapiens) (UniProt Q92731). Description: OT_ER_ERbERb_1440: Odyssey Thera (OT) 24-hour HEK293T Protein-Complementation Assay for Estrogen Receptor-beta/-beta Homodimer (AID 2283380).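 Also: fluorescence gain from ER beta LBD homodimer complementation read by laser scanning cytometry; scored as signal increase over DMSO baseline for both agonists and antagonists.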 In short, it runs like this:
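HEK293T cells stably expressing human ER-beta LBD (aa 310-547) PCA homodimer pair, dosed 24 h; formaldehyde-fixed, Draq5-stained. Readout: increase in nuclear (agonist) or nuclear plus cytoplasmic (antagonist) fluorescence intensity versus DMSO, gain-of-signal fitting.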
Regarding `C[C@]12CC[C@H](O)CC1=CC[C@@H]1[C@@H]2CC[C@]2(C)C(=O)CC[C@@H]12`, the AC50 was 3.34 µM (active). For the compound `C=C(C)C(=O)[O][Sn]([CH2]CCC)([CH2]CCC)[CH2]CCC`, the call was inactive. For `CCOP(=S)(OCC)Oc1nc(Cl)c(Cl)cc1Cl`, the outcome was inactive. On to `C[C@]12CCC(=O)C[C@@H]1CC[C@@H]1[C@@H]2CC[C@]2(C)[C@@H](O)CC[C@@H]12`, for which the half-maximal activity concentration (AC50) was 6.06 µM (active) and 8.11 µM (active) and 7.61 µM (active); the result was inactive.

Take `CCN1CCC2(CC1)COc1cc3c(cc12)N(C(=O)c1ccc(-c2ccc(-c4nnc(C)o4)cc2C)cc1)CC3`: the call was inactive.

Consider `C=CC#N`, for which the compound was classed as inactive.

Turning to `C[C@H]1CCCC(=O)CCC/C=C/c2cc(O)cc(O)c2C(=O)O1`, the AC50 was 0.0449 µM (active). Consider `Cc1ccccc1C(=O)Nc1cccc(OC(C)C)c1`, for which the outcome was inactive. With `CC12CC1(C)C(=O)N(c1cc(Cl)cc(Cl)c1)C2=O` (stereo not given), the compound was called inactive.

As to `COP(=S)(OC)Oc1ccc(Sc2ccc(OP(=S)(OC)OC)cc2)cc1`, the concentration at half-maximal activity (AC50) is 33.8 µM (active). In the case of `[O-][Cl+2]([O-])O`, the outcome was inactive. Still for that read-out and setting: in the case of `Oc1cccc2cccnc12` it was “inactive”; in that of `C[C@@H]1C[C@@H]([C@H](O)CC2CC(=O)NC(=O)C2)C(=O)[C@@H](C)C1`, “inactive”; in that of `O=C(Nc1ccc2[nH]ccc2c1)c1cc2cc(F)ccc2n1Cc1cccc(F)c1`, “inactive”. Take `CC(=O)[O][Hg][c]1ccccc1`: the outcome was inactive.

As to `NNC(=S)NN`, the outcome was inactive. Still for that read-out and setting: for `CC1(C)Cc2cccc(O)c2O1` the value was “inactive”; for `Clc1ccc(COC(Cn2ccnc2)c2ccc(Cl)cc2Cl)cc1` (stereo not given), “inactive”. Same read-out and setting: for `CC(C)(c1ccccc1)c1ccc(O)c(C(C)(C)c2ccccc2)c1` the value was “inactive”.

The record behind these values is PubChem BioAssay (EPA / NIEHS).
